Experiments:
Test in all cases: log2 ratio of Biotin-Ahx-Ub-VS probe labelling (fragment/DMSO); higher = less target engagement (more negative = stronger competition), active = hit call of the paper (q ≤ 0.05, log2 ratio ≤ -1)
Settings in all cases: compound concentration: 200 uM; treatment time: 3 h
OTUD6B = target: T1, OTUD6B (UniProt Q8N6M0)
T1 sequence (whole entry): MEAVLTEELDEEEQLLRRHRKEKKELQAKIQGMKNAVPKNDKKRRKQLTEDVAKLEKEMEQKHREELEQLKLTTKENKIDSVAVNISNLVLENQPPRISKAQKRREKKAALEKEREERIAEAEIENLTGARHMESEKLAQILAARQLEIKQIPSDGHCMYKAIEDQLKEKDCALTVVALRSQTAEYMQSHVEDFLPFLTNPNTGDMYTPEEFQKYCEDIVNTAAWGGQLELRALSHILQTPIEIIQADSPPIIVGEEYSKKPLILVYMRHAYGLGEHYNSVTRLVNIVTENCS
Outline: (§1)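 Using Biotin-Ahx-Ub-VS at 0.5 µM final for 1 h, DUBs were labelled in HEK293T lysate (495 µg per sample) that had first been treated in triplicate with fragment at 200 µM or vehicle for 3 h. NeutrAvidin enrichment, LysC and trypsin digestion and diaPASEF LC-MS/MS followed. Spectronaut label-free quantities were global-median-normalised. Values are average log2 fragment/vehicle ratios by unpaired t-test, using proteins with ≥2 unique peptides.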

OTUD7B = target: T2, OTUD7B (UniProt Q6GQQ9)
T2 sequence (whole entry): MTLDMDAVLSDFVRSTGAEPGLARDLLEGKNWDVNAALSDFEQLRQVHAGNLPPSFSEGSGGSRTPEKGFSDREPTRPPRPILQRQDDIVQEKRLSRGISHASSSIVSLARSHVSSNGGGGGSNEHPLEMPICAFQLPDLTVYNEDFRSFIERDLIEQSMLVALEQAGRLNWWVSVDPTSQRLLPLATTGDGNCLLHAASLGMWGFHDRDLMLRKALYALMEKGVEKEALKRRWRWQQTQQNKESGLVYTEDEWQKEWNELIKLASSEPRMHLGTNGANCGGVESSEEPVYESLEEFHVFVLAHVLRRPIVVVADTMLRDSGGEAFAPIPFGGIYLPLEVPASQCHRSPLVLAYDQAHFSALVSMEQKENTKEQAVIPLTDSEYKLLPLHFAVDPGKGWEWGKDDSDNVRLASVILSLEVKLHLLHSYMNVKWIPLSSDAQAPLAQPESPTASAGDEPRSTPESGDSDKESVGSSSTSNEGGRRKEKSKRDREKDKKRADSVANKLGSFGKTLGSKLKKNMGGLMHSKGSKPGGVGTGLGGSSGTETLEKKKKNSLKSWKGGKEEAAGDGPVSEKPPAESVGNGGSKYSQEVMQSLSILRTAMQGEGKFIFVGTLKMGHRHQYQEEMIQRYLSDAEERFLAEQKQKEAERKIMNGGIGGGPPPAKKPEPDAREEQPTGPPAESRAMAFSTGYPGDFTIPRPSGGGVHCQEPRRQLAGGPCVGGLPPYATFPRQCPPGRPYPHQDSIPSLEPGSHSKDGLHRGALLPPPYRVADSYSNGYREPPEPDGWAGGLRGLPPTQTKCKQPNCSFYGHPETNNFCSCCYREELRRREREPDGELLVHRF
Outline: as §1

PRPF8 = PRPF8 (UniProt Q6P2Q9)
Outline: as §1

PSMD7 = target: T3, PSMD7 (UniProt P51665)
T3 sequence (whole entry): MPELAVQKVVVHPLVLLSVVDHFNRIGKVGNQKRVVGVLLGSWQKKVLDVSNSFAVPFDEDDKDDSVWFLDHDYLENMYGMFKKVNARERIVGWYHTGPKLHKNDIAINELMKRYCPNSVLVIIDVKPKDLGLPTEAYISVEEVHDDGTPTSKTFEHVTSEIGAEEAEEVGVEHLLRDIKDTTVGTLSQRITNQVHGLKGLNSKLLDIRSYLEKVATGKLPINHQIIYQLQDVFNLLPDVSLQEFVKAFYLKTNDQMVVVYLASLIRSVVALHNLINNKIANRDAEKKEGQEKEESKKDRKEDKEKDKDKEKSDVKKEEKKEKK
Outline: as §1

UCHL1 = UCHL1 (UniProt P09936)
Outline: as §1

UCHL3 = target: T4, UCHL3 (UniProt P15374)
T4 sequence (whole entry): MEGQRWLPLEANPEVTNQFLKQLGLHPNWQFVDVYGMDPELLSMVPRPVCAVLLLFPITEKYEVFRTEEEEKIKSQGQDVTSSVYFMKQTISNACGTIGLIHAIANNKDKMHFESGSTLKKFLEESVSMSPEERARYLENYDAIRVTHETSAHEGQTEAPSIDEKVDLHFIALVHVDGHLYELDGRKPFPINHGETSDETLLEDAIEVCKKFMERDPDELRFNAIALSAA
Outline: as §1

UCHL5 = target: T5, UCHL5 (UniProt Q9Y5K5)
T5 sequence (whole entry): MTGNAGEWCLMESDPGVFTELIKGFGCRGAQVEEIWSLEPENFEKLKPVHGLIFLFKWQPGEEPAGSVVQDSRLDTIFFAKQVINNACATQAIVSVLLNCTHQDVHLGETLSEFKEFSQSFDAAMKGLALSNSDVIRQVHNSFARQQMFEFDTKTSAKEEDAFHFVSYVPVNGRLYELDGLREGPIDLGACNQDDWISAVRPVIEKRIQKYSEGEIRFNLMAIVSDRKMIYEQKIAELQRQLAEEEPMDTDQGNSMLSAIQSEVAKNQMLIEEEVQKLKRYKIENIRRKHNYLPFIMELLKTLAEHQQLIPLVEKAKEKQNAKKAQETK
Outline: as §1

USP10 = USP10 (UniProt Q14694)
Outline: as §1

USP15 = target: T6, USP15 (UniProt Q9Y4E8)
T6 sequence (whole entry): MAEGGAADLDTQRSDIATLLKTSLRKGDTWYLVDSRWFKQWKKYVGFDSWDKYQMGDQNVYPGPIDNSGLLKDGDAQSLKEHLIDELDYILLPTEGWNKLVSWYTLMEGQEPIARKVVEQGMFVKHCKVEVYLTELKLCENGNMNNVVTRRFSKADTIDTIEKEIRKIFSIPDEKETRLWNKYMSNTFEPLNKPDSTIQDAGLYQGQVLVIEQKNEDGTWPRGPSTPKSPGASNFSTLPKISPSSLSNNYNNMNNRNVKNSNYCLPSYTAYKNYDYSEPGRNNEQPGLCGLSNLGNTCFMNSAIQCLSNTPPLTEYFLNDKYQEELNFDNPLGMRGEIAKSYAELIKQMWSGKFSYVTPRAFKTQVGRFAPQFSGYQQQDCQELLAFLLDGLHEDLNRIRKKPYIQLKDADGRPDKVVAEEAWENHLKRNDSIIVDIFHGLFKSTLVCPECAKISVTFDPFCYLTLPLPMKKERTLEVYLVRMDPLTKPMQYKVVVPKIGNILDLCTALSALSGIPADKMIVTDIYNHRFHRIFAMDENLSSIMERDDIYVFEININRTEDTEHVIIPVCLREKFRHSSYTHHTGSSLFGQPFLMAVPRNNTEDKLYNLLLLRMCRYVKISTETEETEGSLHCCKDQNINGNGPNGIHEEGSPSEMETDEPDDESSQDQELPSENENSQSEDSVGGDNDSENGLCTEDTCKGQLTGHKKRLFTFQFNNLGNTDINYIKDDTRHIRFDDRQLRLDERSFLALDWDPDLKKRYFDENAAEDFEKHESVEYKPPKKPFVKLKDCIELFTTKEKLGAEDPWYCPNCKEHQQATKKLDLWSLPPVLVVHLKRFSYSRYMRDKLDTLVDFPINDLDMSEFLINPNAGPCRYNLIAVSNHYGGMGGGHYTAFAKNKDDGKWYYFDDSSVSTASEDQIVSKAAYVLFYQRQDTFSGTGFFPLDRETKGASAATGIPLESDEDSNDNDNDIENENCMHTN
Outline: as §1

Measured: log2 ratio of Biotin-Ahx-Ub-VS probe labelling

UCHL1, sequence (P09936 whole entry, looked up): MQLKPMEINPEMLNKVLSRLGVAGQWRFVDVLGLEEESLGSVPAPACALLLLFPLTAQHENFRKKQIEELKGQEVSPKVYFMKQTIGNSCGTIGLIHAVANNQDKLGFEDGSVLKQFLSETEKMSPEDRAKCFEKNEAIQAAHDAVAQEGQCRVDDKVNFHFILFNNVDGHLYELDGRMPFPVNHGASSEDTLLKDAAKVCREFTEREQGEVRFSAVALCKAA
USP10, sequence (Q14694 whole entry): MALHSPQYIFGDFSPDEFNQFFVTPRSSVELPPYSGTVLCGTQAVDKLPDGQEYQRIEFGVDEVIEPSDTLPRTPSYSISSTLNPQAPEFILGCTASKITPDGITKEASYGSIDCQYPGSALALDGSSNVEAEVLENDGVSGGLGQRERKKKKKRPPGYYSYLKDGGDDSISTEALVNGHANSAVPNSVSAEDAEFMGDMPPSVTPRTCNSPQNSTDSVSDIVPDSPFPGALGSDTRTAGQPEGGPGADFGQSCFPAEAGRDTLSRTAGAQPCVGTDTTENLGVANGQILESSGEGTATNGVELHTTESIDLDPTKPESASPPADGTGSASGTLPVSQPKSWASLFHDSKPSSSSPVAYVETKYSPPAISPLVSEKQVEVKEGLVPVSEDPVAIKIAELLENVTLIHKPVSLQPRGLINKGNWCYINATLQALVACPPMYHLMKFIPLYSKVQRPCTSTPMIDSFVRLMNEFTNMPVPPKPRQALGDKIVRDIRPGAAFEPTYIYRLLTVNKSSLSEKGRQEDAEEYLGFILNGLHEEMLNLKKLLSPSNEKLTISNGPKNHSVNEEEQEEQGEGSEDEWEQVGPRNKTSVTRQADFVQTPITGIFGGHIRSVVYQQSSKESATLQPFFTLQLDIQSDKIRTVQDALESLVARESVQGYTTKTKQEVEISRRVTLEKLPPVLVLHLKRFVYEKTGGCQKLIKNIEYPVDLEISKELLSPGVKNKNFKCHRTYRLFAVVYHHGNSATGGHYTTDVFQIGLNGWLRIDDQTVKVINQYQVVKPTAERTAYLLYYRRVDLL

O=C(CCl)N1CCCN(C(=O)c2ccc(Cl)cc2)CC1
inactive: OTUD6B -0.316 | OTUD7B -0.767 | PRPF8 0.0935 | PSMD7 -0.253 | UCHL3 0.267 | UCHL5 -0.389 | USP10 0.0223 | USP15 -0.429
active: UCHL1 -1.68

From the supplement of paper PMC11732987, “Enantioselective OTUD7B fragment discovery through chemoproteomics screening and high-throughput optimisation” (Communications Chemistry, 2025)
